Results reported in PubChem BioAssay.
Results filed as inconclusive are left out. Calls of active or inactive are those of the source.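 Rule for the calls, unless noted: active = viability at or below 10% of carrier control in both of two separate runs; inconclusive = viability at or below 10% in only one of the two runs; inactive = the rest.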

Assays:
[1] = Her2 expression decrease, cell viability multiplex – SKBR3 breast tumor cells, AlphaScreen, ATP viability, primary screen (AID 461;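 active = Her2 level under about 52% in both replicate screens, with viability over 70% of control, limit read from the data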;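 for Her2 level: lower value means less Her2 protein in the cells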;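 for viability: percent of carrier control wells set as 100% viability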); conditions: SKBR3 Her2 protein level, 18-24 h, measured here: SKBR3 viability, ATP luminescence, at 10 µM
[2] = molecular target: Receptor tyrosine-protein kinase erbB-2 (Homo sapiens) (UniProt P04626); assay: as above; conditions: 18-24 h, at 10 µM, stronger effect = lower value
Chain of Receptor tyrosine-protein kinase erbB-2 (Homo sapiens) (P04626 whole entry, looked up): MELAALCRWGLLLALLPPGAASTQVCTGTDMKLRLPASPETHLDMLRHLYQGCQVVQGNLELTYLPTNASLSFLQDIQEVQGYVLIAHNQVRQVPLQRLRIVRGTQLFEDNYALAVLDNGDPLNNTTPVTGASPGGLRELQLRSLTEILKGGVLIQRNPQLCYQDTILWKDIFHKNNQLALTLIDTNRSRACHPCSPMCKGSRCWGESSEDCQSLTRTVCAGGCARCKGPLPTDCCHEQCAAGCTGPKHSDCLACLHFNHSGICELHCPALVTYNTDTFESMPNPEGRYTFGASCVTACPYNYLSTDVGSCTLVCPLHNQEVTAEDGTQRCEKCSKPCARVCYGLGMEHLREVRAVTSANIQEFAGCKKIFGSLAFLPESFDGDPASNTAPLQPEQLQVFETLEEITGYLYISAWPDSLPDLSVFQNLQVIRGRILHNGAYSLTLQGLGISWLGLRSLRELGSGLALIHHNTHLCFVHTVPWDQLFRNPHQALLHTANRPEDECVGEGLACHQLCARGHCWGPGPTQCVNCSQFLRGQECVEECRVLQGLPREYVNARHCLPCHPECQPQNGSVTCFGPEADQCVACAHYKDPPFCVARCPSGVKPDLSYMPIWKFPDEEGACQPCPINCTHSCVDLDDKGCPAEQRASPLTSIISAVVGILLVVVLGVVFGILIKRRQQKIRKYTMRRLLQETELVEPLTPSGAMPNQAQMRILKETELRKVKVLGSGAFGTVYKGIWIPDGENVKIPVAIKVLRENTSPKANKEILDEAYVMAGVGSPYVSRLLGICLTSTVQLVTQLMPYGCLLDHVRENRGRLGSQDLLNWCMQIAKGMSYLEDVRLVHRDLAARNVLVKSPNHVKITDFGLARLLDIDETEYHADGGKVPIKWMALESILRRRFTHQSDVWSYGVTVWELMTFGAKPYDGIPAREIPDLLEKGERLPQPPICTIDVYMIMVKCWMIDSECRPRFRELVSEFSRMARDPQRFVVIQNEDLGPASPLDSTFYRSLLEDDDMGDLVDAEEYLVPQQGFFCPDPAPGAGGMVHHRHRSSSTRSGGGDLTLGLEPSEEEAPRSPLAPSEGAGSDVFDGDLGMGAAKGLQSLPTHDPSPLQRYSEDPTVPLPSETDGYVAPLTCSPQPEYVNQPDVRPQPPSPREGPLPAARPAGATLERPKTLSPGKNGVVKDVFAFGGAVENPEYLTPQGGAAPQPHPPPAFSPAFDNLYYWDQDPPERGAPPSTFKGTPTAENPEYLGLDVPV

[3] = reduced viability of SK-BR-3 breast cancer cells – cell-based, 24 h, human, pilot screen (AID 572); conditions: SK-BR-3 viability, CellTiter-Glo luminescence, at 10 µM, stronger effect = lower value;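 note: compound exposure lasted between 18 and 24 h rather than exactly 24 h; 100% = carrier-treated control wells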
[4] = HUVEC growth inhibition – cell-based, human, primary screen (AID 575;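 active = viability at or below 30% in both replicate assays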;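 note: 100% = median of untreated cell wells with 0.1% DMSO on each plate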); conditions: HUVEC proliferation, CellTiter-Glo luminescence, 72 h; at 10 µM; stronger effect = lower value
[5] = H69AR cell proliferation blockers – human, duplicate replicates, primary screen (AID 580;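 active = viability at or under a set limit in both replicates, limit being median viability minus 3 SD, cut at about 48% in these data, passing the limit was not always enough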;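 note: 100% = mean luminescence of untreated wells and 0% = no signal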); conditions: H69AR lung tumor cells viability, ATP luminescence, 72 h; at 10 µM; stronger effect = lower value
[6] = MRP1 drug-resistance reversers in H69AR cells – cell-based, doxorubicin co-treatment, pilot screen (AID 601;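 active = viability loss from added drug above about 55%, and viability with drug at most 40%, in both replicates, limit read from the data, passing the limit was not always enough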); conditions: CellTiter-Glo, 72 h, at 10 µM; for differential viability (reversal): stronger effect = higher value
[7] = yeast transport mutant growth inhibition pilot in 384-well plates, post-Golgi transport modulator project (AID 636; in the data active = inhibition above about 31%); conditions: absorbance 615 nm, about 18 h, stronger effect = higher value
[8] = growth suppression of yeast trafficking mutant, preliminary HTS, modulators of trafficking downstream of Golgi apparatus project, 1536-format plate, OD 615 nm (AID 637; in the data active = inhibition above about 30%); conditions: yeast transport mutant growth, absorbance 615 nm, 18 h; stronger effect = higher value
[9] = S. cerevisiae growth inhibition in permissive medium (OD615), pilot counter-assay for S. cerevisiae lifespan shortening project, permissive growth control (AID 705;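 active = growth inhibition above 25% in both replicates, a cutoff set 3 SD above the mean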); conditions: OD615, 24 h, at 10 µM, stronger effect = higher value
[10] = S. cerevisiae growth inhibition in restrictive medium, OD615, pilot screen, restrictive growth control, yeast lifespan reduction project (AID 706;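 active = growth inhibition above a set limit, 3 SD over mean compound inhibition, in both replicates, cut at about 43% in these data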;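 note: modified DeaD lifespan yeast strain shifted to restrictive glucose medium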); conditions: OD615, 48 h, at 10 µM, stronger effect = higher value
[11] = doxorubicin toxicity protection in MRP-1 cells – H69AR cells, CellTiter-Glo, duplicate, MRP-1 activator project, pilot screen (AID 807;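 active = viability increase at or above a cutoff of the median across tested compounds plus 3 SD, cut at about 8.5% in these data, passing the limit was not always enough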;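 note: compound pretreatment 18-22 h then 72 h combined with doxorubicin; 0% = doxorubicin alone and 100% = vehicle without doxorubicin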); conditions: H69AR viability with doxorubicin, CellTiter-Glo luminescence; at 10 µM; stronger effect = higher value
[12] = viability of HCT116 without oncogenic beta-catenin – human colon tumor cells, pilot screen (AID 823;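 active = cell viability at or below a set limit in both duplicate runs, the limit being the all-compound median minus 4 SD, cut at about 23% in these data, passing the limit was not always enough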;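 note: 0% = wells killed by 20 µM Hyamine and 100% = untreated DMSO cell wells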); conditions: HCT116 beta-catenin knockout viability, CellTiter-Glo, 60 h; at 10 µM; stronger effect = lower value
[13] = viability of PTEN-null HCT116 cells – cell-based, HCT116 clonal line, CellTiter-Glo, pilot screen (AID 824;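 active = viability at or below 27.92% in each of two runs, the all-compound median minus 4 SD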;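 note: 0% = 20 µM Hyamine control and 100% = vehicle cell control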); conditions: HCT116 PTEN-deleted viability, 60 h, at 10 µM, stronger effect = lower value
[14] = RAM pathway blockade in budding yeast – dse1pr::URA3 reporter, 5-FOA selection, pilot screen (AID 869;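 active = inhibition over a set limit, the all-compound mean plus 3 SD, in both replicate runs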;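 note: 0% = DMSO wells with no growth and 100% = 10 µM 1-NA-PP1 with full growth; RAM network block rescues cells from 5-FOA so hits raise OD615 growth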); conditions: S. cerevisiae dse1pr::URA3 5-FOA growth, OD615, 2 d; at 10 µM; stronger effect = higher value; strain carries analog-sensitive mutant Cbk1 kinase
[15] = RAM signaling pathway blockade in yeast – S. cerevisiae, Pdr1DBD-CYC8 efflux-inhibited sensitized strain, primary screen (AID 1298;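 active = RAM network inhibition above 8.4% in each of two replicates, 3 SD over the compound average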;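 note: 0% = DMSO untreated cells without growth and 100% = 10 µM 1-NA-PP1 full growth; higher means more yeast growth rescued from 5-FOA killing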); conditions: S. cerevisiae cbk1-as DSE1-URA3 strain, 5-FOA growth OD615, 2 d; at 50 µM; stronger effect = higher value
[16] = H69AR cells + 2 uM doxorubicin, measured here: viability with 2 uM doxorubicin, stronger effect = lower value
[17] = H69AR cells, compound alone cytotoxicity

CCn1cc(SCC(=O)Nc2cc(C)on2)c2ccccc21
inactive: Her2 level [2] 84% | viability [3] 110% | viability [4] 89.4% | viability [5] 84% | differential viability (reversal) ([6]; H69AR cells + 2 uM doxorubicin) 3.56% | inhibition [7] -4.13% | inhibition [8] -1.15% | growth inhibition [9] -5.85% | growth inhibition [10] -7.99% | viability increase [11] 1.09% | viability [12] 92.3% | viability [13] 92.3% | inhibition [14] 1.87% | RAM network inhibition [15] 2.85%
84%: viability [6, 17]
110%: viability [1]
80.5%: viability [6, 16]

COc1ccccc1-n1c(=O)[nH]c2c(C(N)=O)nc(-c3cccnc3)nc21
69.9%: viability [6, 17]
82.5%: viability [1]
75.6%: viability [6, 16]
inactive: Her2 level [2] 88.5% | viability [3] 82.5% | viability [4] 73.7% | viability [5] 69.9% | differential viability (reversal) ([6]; H69AR cells + 2 uM doxorubicin) -5.7% | inhibition [7] -3.2% | inhibition [8] -3.93% | growth inhibition [9] -7.79% | growth inhibition [10] -16.8% | viability increase [11] -7.14% | viability [12] 72.9% | viability [13] 67.7% | inhibition [14] 2.47% | RAM network inhibition [15] 4.37%

O=C(C1CCN(c2nnc(-n3cccc3)s2)CC1)N1CCOCC1
87.3%: viability [6, 16]
87.5%: viability [6, 17]
84%: viability [1]
inactive: Her2 level [2] 80% | viability [3] 84% | viability [4] 86.2% | viability [5] 87.5% | differential viability (reversal) ([6]; H69AR cells + 2 uM doxorubicin) 0.17% | inhibition [7] -5.2% | inhibition [8] -1.67% | growth inhibition [9] -0.63% | growth inhibition [10] -1.73% | viability increase [11] 0.27% | viability [12] 101% | viability [13] 96.7% | inhibition [14] 1.83% | RAM network inhibition [15] 6.37%

COc1ccccc1OCC(=O)N1CCN(c2ccccc2OC)CC1
inactive: Her2 level [2] 124% | viability [3] 93.5% | viability [4] 111% | viability [5] 104% | differential viability (reversal) ([6]; H69AR cells + 2 uM doxorubicin) 13.2% | inhibition [7] 3.78% | inhibition [8] -2.7% | growth inhibition [9] -3.77% | growth inhibition [10] -2.73% | viability increase [11] -2.73% | viability [12] 96.9% | viability [13] 95% | inhibition [14] 0.87% | RAM network inhibition [15] -1.28%
93.5%: viability [1]
104%: viability [6, 17]
91.2%: viability [6, 16]

CCc1cc(=O)n2[nH]c(C)c(-c3ccccc3OC)c2n1
80.5%: viability [1]
inactive: Her2 level [2] 106% | viability [3] 80.5% | viability [4] 91.3% | viability [5] 100% | differential viability (reversal) ([6]; H69AR cells + 2 uM doxorubicin) 5.22% | inhibition [7] 0.13% | inhibition [8] -6.83% | growth inhibition [9] -1.09% | growth inhibition [10] 0.365% | viability increase [11] -3.04% | viability [12] 98.6% | viability [13] 105% | inhibition [14] 2.31% | RAM network inhibition [15] 1.78%
95%: viability [6, 16]
100%: viability [6, 17]

CC(C)c1ccc(C(O)c2cnc(C(C)C)n2C)cc1 (centres undefined)
88.1%: viability [6, 17]
112%: viability [1]
inactive: Her2 level [2] 92% | viability [3] 112% | viability [4] 116% | viability [5] 88.1% | differential viability (reversal) ([6]; H69AR cells + 2 uM doxorubicin) 6.51% | inhibition [7] -4.13% | inhibition [8] 2.5% | growth inhibition [9] -6.82% | growth inhibition [10] -0.345% | viability increase [11] 0.64% | viability [12] 96.4% | viability [13] 91% | inhibition [14] 0.355% | RAM network inhibition [15] 1.77%
81.6%: viability [6, 16]

CC1CCN(c2nc3c(c(=O)[nH]c(=O)n3C)n2CCSc2ncccn2)CC1
90.8%: viability [6, 17]
90.4%: viability [6, 16]
inactive: Her2 level [2] 97% | viability [3] 96.5% | viability [4] 109% | viability [5] 90.8% | differential viability (reversal) ([6]; H69AR cells + 2 uM doxorubicin) 0.415% | inhibition [7] -4.4% | inhibition [8] -5.17% | growth inhibition [9] 1.06% | growth inhibition [10] -2.73% | viability increase [11] -0.46% | viability [12] 102% | viability [13] 102% | inhibition [14] 2.46% | RAM network inhibition [15] 2.81%
96.5%: viability [1]

CC(=O)NCc1nc2ccccc2n1C(C)C
92.3%: viability [6, 17]
82.3%: viability [6, 16]
inactive: Her2 level [2] 108% | viability [3] 104% | viability [4] 84.2% | viability [5] 92.3% | differential viability (reversal) ([6]; H69AR cells + 2 uM doxorubicin) 10% | inhibition [7] -4.93% | inhibition [8] -4.83% | growth inhibition [9] -13.7% | growth inhibition [10] -29.9% | viability increase [11] -0.81% | viability [12] 105% | viability [13] 95.5% | inhibition [14] 0.84% | RAM network inhibition [15] 3.6%
104%: viability [1]

COCCNC(=O)CN(C)S(=O)(=O)c1ccc(Br)cc1
104%: viability [6, 17]
inactive: Her2 level [2] 98% | viability [3] 113% | viability [4] 97.5% | viability [5] 104% | differential viability (reversal) ([6]; H69AR cells + 2 uM doxorubicin) 5.54% | inhibition [7] -6.27% | inhibition [8] -3.23% | growth inhibition [9] -11.6% | growth inhibition [10] -5.76% | viability increase [11] -2.09% | viability [12] 98.7% | viability [13] 98.4% | inhibition [14] 0.87% | RAM network inhibition [15] 3.01%
98.2%: viability [6, 16]
113%: viability [1]

COC(=O)Cn1ncc2c(C)n(Cc3ccccc3)c(C)c2c1=O
88.9%: viability [6, 16]
inactive: Her2 level [2] 112% | viability [3] 122% | viability [4] 107% | viability [5] 96% | differential viability (reversal) ([6]; H69AR cells + 2 uM doxorubicin) 7.04% | inhibition [7] -3.73% | inhibition [8] 2% | growth inhibition [9] -7.07% | growth inhibition [10] -6.09% | viability increase [11] 2.78% | viability [12] 100% | viability [13] 96.7% | inhibition [14] 0.365% | RAM network inhibition [15] 2.88%
96%: viability [6, 17]
122%: viability [1]

CCN1C(=C2C(=O)c3ccccc3C2=O)C=Cc2ccccc21
93.4%: viability [6, 17]
93.9%: viability [6, 16]
96.5%: viability [1]
inactive: Her2 level [2] 97% | viability [3] 96.5% | viability [4] 92.6% | viability [5] 93.4% | differential viability (reversal) ([6]; H69AR cells + 2 uM doxorubicin) -0.49% | inhibition [7] 0.64% | inhibition [8] -8% | growth inhibition [9] -23.3% | growth inhibition [10] -27.6% | viability increase [11] -1.18% | viability [12] 105% | viability [13] 95.1% | inhibition [14] 1.86% | RAM network inhibition [15] -0.72%

CCOC(=O)C(C(=O)OCC)C(C)C#CCN1CCCCC1 (centres undefined)
inactive: Her2 level [2] 116% | viability [3] 91.5% | viability [4] 87.2% | viability [5] 90.4% | differential viability (reversal) ([6]; H69AR cells + 2 uM doxorubicin) 1.13% | inhibition [7] -3.08% | inhibition [8] -5.5% | growth inhibition [9] -2.21% | growth inhibition [10] -1.49% | viability increase [11] -2.18% | viability [12] 93.9% | viability [13] 97% | inhibition [14] -0.12% | RAM network inhibition [15] 7.5%
90.4%: viability [6, 17]
91.5%: viability [1]
89.2%: viability [6, 16]
